# A selection: hits, their analogues and other compounds. The true share with any hit is near 10%.
# JMJD2A Tudor inh: blocks the human JMJD2A Tudor domain. O75164. AlphaScreen JMJD2A-Tudor / H3K4me3 peptide binding. Potency, µM (top dose mostly 114 µM), for inactives: top-dose activity change, negative = inhibition, actives largely listed as inhibitors. hit rate 4.4% among 390,000. AID 504339; also: potency is read from the fitted curve at half-maximal effect; % is scaled to controls: 0 for no effect and ±100 for the full control effect; nearly all actives have a fitted effect of over 50% in size
# HP1b chromo inh: blocks HP1-beta chromodomain binding to methylated histone tails; Potency, µM (titrated, usually from 114 µM), without a hit: at the top dose activity change, negative = inhibition, actives largely listed as inhibitors; hit rate 0.56% among 390,000; AlphaScreen HP1-beta / biotin-H3K9me3 peptide binding; also: potency is read from the fitted curve at half-maximal effect; nearly all actives have a fitted effect of over 70% in size
#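 Compound inhibition of the preformed complex between 50 nM HP1-beta and 50 nM biotinylated H3K9me3 peptide was read by AlphaScreen. Buffer was PBS pH 7.4 with 0.01% Tween-20. Incubations ran 30 min at room temperature, with 10 ug/mL donor/acceptor beads.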
# CtBP-E1A inh: inhibitors of CtBP/E1A interaction; AlphaScreen GST-E1A/His-CtBP binding, 1536-well; active compounds read low; activity change, % (concentration not given with the values); hit rate 0.49% among 340,000; AID 651724; in the data active = activity change below about -65%; inconclusive = mostly about -30% to -63%; also: % is scaled to controls: 0 for no effect and ±100 for the full control effect
#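 Homogeneous bead-based format: GST-tagged E1A captured on glutathione donor beads, His-tagged CtBP on nickel acceptor beads; compounds precede bead addition by 2 h at 37 °C.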
# BAZ2B inh: BAZ2B (human) inhibition; Q9UIF8; AlphaScreen BAZ2B-H3K14Ac peptide displacement; Potency, µM (top dose mostly 114 µM), without a hit: at the top dose activity change, negative = inhibition, actives largely listed as inhibitors; hit rate 4.4% among 360,000; AID 504333; also: potency is read from the fitted curve at half-maximal effect; % is scaled to controls: 0 for no effect and ±100 for the full control effect; nearly all actives have a fitted effect of over 60% in size
#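 Compounds, titrated to a top concentration of 110 uM, were incubated 30 min at room temperature with preformed BAZ2B/acetyl-K14 H3 peptide complex (50 nM each). Proximity signal was measured by AlphaScreen after 20 min with beads.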
# Six1-Eya2 inh: blocks human Six1 binding to Eya2; AlphaScreen GST-Six1/His-Eya2 binding, biochemical; active compounds read low; activity change, % (concentration not given with the values); hit rate 0.56% among 360,000; in the data active = activity change below about -65%; inconclusive = mostly about -30% to -63%; also: % is scaled to controls: 0 for no effect and ±100 for the full control effect
#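 Six1/Eya2 binding was read as AlphaScreen signal after compounds were pinned into GST-Six1 plus His-tagged Eya2 (5X stock 250/500 nM) in pH 8.0 Tris/NaCl/TCEP buffer, beads added, then incubated 1 h, 37 C, dark.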
# G9a block: inhibitors of human histone lysine methyltransferase G9a; Q96KQ7; G9a H3K9 monomethylation, AlphaScreen, 2 h; Potency, µM (top dose mostly 102 µM), for inactives: at the top dose activity, negative = inhibition, most hits filed as inhibitors; hit rate 8.8% among 350,000; also: potency is read from the fitted curve at half-maximal effect; % is scaled to controls: 0 for no effect and ±100 for the full control effect; nearly all actives have a fitted effect of over 75% in size
#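 Quantitative HTS format: methyltransferase activity on a biotin-tagged H3K9 peptide is measured by AlphaScreen, using a rabbit anti-monomethyl-H3K9 antibody with streptavidin donor and anti-IgG acceptor beads. Final levels are 20 nM enzyme, 500 nM peptide, 20 uM SAM; 2 h RT.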
# * hit, by the source's call; ? = inconclusive; nt = not tested or not shown; ! = not confirmed by another sample; [ ] = dose if it differs, or a comment. Unless noted, calls follow the shape of the dose curve; as a rule, active = well fitted inhibition curve with a large enough effect; inconclusive = small, poorly fitted or top-dose-only effect; inactive = no such curve, though single readings can be large or run the other way.
SMILES,JMJD2A Tudor inh,HP1b chromo inh,CtBP-E1A inh,BAZ2B inh,Six1-Eya2 inh,G9a block
Cc1ccc(NC(=O)CSc2nnc3ccc(-c4ccncc4)nn23)cc1,-11.0%,27.6%,-15.0,2.7%,3.4,-7.7%[12.7 µM]
CCCC(C)NC(=O)c1cc(C(=O)OC)cc([N+](=O)[O-])c1 (centres undefined),-1.4%,17.5%,-7.0,4.5%,7.5,-6.2%
O=C(Nc1ccc2c(c1)C(=O)c1ccccc1-2)c1ccccc1,-9.7%,15.8%,6.9,nt,-4.5,nt
CNC(=O)c1c(O)c2cccc3c2n(c1=O)CC3,8.1%,20.3%,-0.3,nt,-3.6,nt
COc1ccc(Cl)c(OC)c1C(=O)NC(=O)Nc1c(F)cc(F)cc1F,-5.7%,29.7%,-6.8,4.6%,-0.7,nt
Cc1ccc(-n2nc(C)c(C(=O)NCCCN3CCN(c4ccc(F)cc4)CC3)c2-n2cccc2)cc1,44.7µM*,-23.9%,nt,39.8µM*,nt,?
Cc1cc(O)c(C(=O)/C=C/c2cccc([N+](=O)[O-])c2)c(=O)o1,?,-1.1%,-6.1,?,-22.0,12.6µM*
O=C(Cn1c(=O)n(-c2ccccc2)c(=O)c2c3c(sc21)CCC3)c1ccc(Br)cc1,-27.3%,-7.8%,nt,-15.6%,nt,-8.2%[59 µM]
CCc1ccccc1NC(=O)C1CCCN(c2cnccn2)C1 (centres undefined),-21.1%,31.8%,nt,-15.9%,nt,0.7%[59 µM]
COc1ccc(Br)cc1CN(C)C(=O)CNC(=O)c1ccc2ccccc2c1,-22.2%,1.9%,0.0,-5.8%,-22.1,-1.9%
COc1ncc(-c2c(-c3ccccc3OC)sc3ccccc23)cn1,nt,nt,-15.6,nt,1.0,nt
CCC(CC)c1nnc(NC(=O)CN2C(=O)c3ccccc3C2=O)s1,-1.4%,7.4%,3.0,-16.2%,-1.7,44.7µM*
COc1ccc(/C(C)=N/N=C2/NC(=O)CC(C(=O)O)S2)cc1 (centres undefined),44.7µM*,8.3%,-9.1,-2.6%,12.5,11.7%[59 µM]
CCC(=O)Nc1ccc(C(=O)NCc2ccccn2)cc1,1.0%,49.5%,5.3,-13.4%,-0.1,5.9%
CCc1ccc2c(c1)/C(=N/N(C)C(=S)NC)C(=O)N2,?,?,-15.8,10µM*,-13.9,-70.3%[59 µM]
Clc1ccc(OCCCn2cncn2)cc1Cl,8.91µM*,-53.8%,5.4,22.4µM*,1.2,10µM*
CCCCn1c(SCC(=O)c2ccccc2)nc2c1c(=O)[nH]c(=O)n2C,-15.0%,13.8%,5.4,13.8%,7.7,?
O=C(c1ccc(C(F)(F)F)cc1)N1CCC(=O)N(C(COCc2ccccc2)Cc2ccccc2)CC1 (centres undefined),-15.0%,49.8%,3.8,-38.5%,2.1,56.2µM*
O=C(NCc1ccc(F)cc1)C1CCN(S(=O)(=O)N2CCCC2)CC1,?,17.6%,nt,-3.3%,-0.4,-33.6%
Cc1ccc(/C=N/N(C)C2=NS(=O)(=O)c3ccccc32)o1,nt,nt,nt,22.3%,nt,39.8µM*
O=C(CN1C=NS(=O)(=O)c2ccccc21)Nc1ccccc1F,-27.0%,5.8%,nt,0.6%,nt,0.9%[59 µM]
COCCCN(C(=S)NC(=O)c1ccc(C(C)(C)C)cc1)c1c(N)n(Cc2ccccc2)c(=O)[nH]c1=O,-30.9%[57.1 µM],17.4%,1.5,-11.4%,-4.8,15.3%[59 µM]
Cc1c(-c2cccc(NC(=O)Nc3ccccc3)c2)nc2ncccn12,-2.9%,20.8%[57 µM],nt,-3.4%,nt,-5.2%[59 µM]
O=C(NCc1ccco1)c1ccc(COc2ccccc2Cl)cc1,56.2µM*,-23.8%,-0.2,-2.8%,-0.4,?
CCOc1ccc(-c2nnc(N)s2)cc1,-8.8%,20.8%,7.6,7.8%,1.8,12.1%[59 µM]
SMILES,JMJD2A Tudor inh,HP1b chromo inh,CtBP-E1A inh,BAZ2B inh,Six1-Eya2 inh,G9a block
CCCCNC(=O)C[C@@H]1C[C@@]2(C(=O)OCC)CCCC=C2N(Cc2ccc3c(c2)OCO3)C1=O,nt,nt,1.8,nt,-1.4,nt
CCc1nnc(NC(=O)CCS(=O)(=O)Cc2ccccc2)s1,-17.8%,-8.8%,2.5,-17.1%,14.7,50.1µM*
CCN(CC)CCOC(=O)CCc1cccc2ccccc12,28.2µM*,-38.0%,-1.1,?,2.1,7.94µM*
CCC1N=C(SC)NC(C)=C1C(=O)c1ccccc1 (centres undefined),-15.3%,-16.6%,nt,-23.0%,-8.6,3.98µM*
O=c1[nH]c2ccc(Br)cc2c(=O)o1,nt,nt,5.2,nt,0.6,nt
CN1CCCCc2c1nc1c(c2N)CCCC1,1.78µM*,?,-10.4,?,-0.2,?
Cc1nc(-c2ccccc2)sc1CCNS(=O)(=O)c1ccccc1,-7.4%,24.9%[57 µM],nt,-1.5%,nt,8.1%[59 µM]
Cc1cccc(-c2nc3c4c(-c5ccccc5)c(-c5ccccc5)oc4ncn3n2)c1,-13.8%,55.8%,nt,-3.2%,nt,-22.2%[59 µM]
O=C(CCN1C(=O)/C(=C/c2ccccc2Cl)SC1=S)Nc1cccnc1,13.2%,48.6%,nt,?,-12.1,-3.0%
Cn1sc(NC(=O)c2ccc(Cl)cc2)nc1=O,-6.0%,22.2%,1.9,11.5%,0.2,39.8µM*
Cc1ccc(S(=O)(=O)c2nc(-c3ccc(F)cc3)oc2N2CCOCC2)cc1,-17.9%,16.1%,-2.2,-32.1%,1.2,35.5µM*
COc1cc2c(cc1O)CCN(C(=O)CSc1nncn1C)[C@@H]2C,-3.4%,34.8%,1.6,1.5%,4.8,-4.3%[0.501 µM]
COc1ccc(NC(=O)c2sc3nc4c(cc3c2N)CN(C(C)C)CC4)c(OC)c1,?,-8.1%,nt,?,nt,11.2µM*
CC(=O)C1C(=O)c2c(cccc2[N+](=O)[O-])C1=Nc1ccc(S(N)(=O)=O)cc1 (centres undefined),?,7.4%,-7.9,?,-4.3,39.8µM*
COc1ccc(C2C(C#N)=C(N)Oc3n[nH]c(C)c32)cc1Cn1nc(C)c([N+](=O)[O-])c1C (centres undefined),-30.4%,8.0%,-9.2,-8.3%,0.3,10µM*
CCC1(c2ccccc2)NC(=O)N(CC(=O)Nc2cc(Cl)ccc2N2CCOCC2)C1=O (centres undefined),-24.0%,16.9%,10.1,-21.7%,-1.8,35.5µM*
Cc1ccc(N(Cc2ccccc2)C(=O)Cc2ccc(S(=O)(=O)N3CCOCC3)s2)cc1,-30.8%,24.5%,4.8,4.3%,-12.4,2.1%
Cc1ccc(NC(c2ccc(Cl)cc2)c2nnc(-c3cccc(F)c3)o2)cc1C (centres undefined),-8.9%,12.8%,nt,-30.4%,nt,-11.6%[59 µM]
COc1cccc(C2C(C(=O)c3cc4ccccc4o3)=C(O)C(=O)N2c2cc(C)on2)c1OC (centres undefined),?,1.7%,-3.5,-28.1%,-1.6,44.7µM*

# Compound activity: PubChem, National Center for Advancing Translational Sciences (NCATS)
